These results are taken from PubChem BioAssay.

One test deals with Albumin (Bos taurus) (UniProt P02769). Put plainly: compounds binding labelled BSA control protein – biochemical, small-molecule microarray, Alexa647 label, 635/667 nm fluorescence, artefact control for SMM control protein annotation, profiling panel (AID 1118).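 Also: score merges 667 nm emission intensity and signal-to-noise per printed compound spot.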 Particulars: BSA-A647 binding, fluorescence 635 nm, higher = more signal.
Test [1] in a line: probe aXIP binding to arrayed compounds – biochemical, NeuroSMM set, 635/667 nm fluorescence, primary screen (AID 1119).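 Also: probe is the protein aXip251-270 applied at 1 µg/mL to compound-printed slides; binding of probe to printed compounds measured as 667 nm fluorescence plus signal to noise.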 The note with it: small-molecule microarray, higher = more signal, called active from +8 up or from −8 down.
Test [2] in a line: probe aNOTCH3 binding on compound microarray – biochemical, small-molecule microarray, 635/667 nm fluorescence, primary screen (AID 1120).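 Also: probe is a biotin-tagged antibody raised against NOTCH3 rather than NOTCH3 protein; score merges spot fluorescence near 667 nm with spot signal to noise.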 Particulars: higher = more signal.
The nature of test [3]: probe aNOTCH2 binding on compound microarray – biochemical, small-molecule microarray, 635/667 nm fluorescence, primary screen (AID 1121).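 Also: score merges feature fluorescence read at 667 nm with its signal to noise.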 The note with it: higher = more signal.
Test [4] has as its target Carbonic anhydrase 2 (Homo sapiens) (UniProt P00918). Put plainly: compounds binding carbonic anhydrase 2 – biochemical, small-molecule microarray, Alexa647-labelled CAII, profiling panel (AID 1122). Particulars: CAII-A647 binding fluorescence, higher = more signal.
A short description of test [5]: COS7 lysate on small-molecule microarray, probe aHis, 635 nm (AID 1123).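 Also: z-score combines 667nm fluorescence intensity with signal-to-noise per printed compound spot.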 The note with it: COS7 cell lysate, fluorescence, higher = more signal.
Test [6] in a line: probe aLAP1 signal on lysate-treated microarray – cell lysate, small-molecule microarray, COS7 lysate, primary screen (AID 1124).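 Also: lysate comes from COS7 cells expressing LAP1 and is applied at 0.3 µg/mL; score merges spot fluorescence near 667 nm with signal-to-noise over triplicate slides.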 The note with it: probe aLAP1, fluorescence, higher = more signal.
The test system of the next test is Sam68 (KHDRBS1). The experiment in a line: compounds binding KHDRBS1 protein – biochemical, small-molecule microarray, 635 nm fluorescence, primary screen (AID 1125).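 Also: score merges 667 nm channel intensity with signal to noise over triplicate slides.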 Particulars: higher = more signal.
The test system of test [7] is Chordin-like protein 2 (CHRDL2). Put plainly: compounds binding chordin-like 2 – biochemical, small-molecule microarray, 635 nm fluorescence, primary screen (AID 1126).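 Also: printed compound slides probed with Chrdl2 protein at 4 µg/mL for 1 h at 4 C; score merges 667 nm emission intensity with signal to noise over three replicate slides.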 Particulars: fluorescence 635 nm, higher = more signal.
In test [8] the target is Concanavalin-A (Canavalia ensiformis) (UniProt P02866). Put plainly: compounds binding concanavalin A lectin – biochemical, small-molecule microarray, Alexa647 label, 635 nm, artefact control for SMM control protein annotation, primary screen (AID 1127).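 Also: z combines 667 nm emission intensity with signal-to-noise across three replicate slides.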 The note with it: ConA-A647 binding fluorescence, higher = more signal.
Chain of Concanavalin-A (Canavalia ensiformis) (P02866 whole entry, looked up): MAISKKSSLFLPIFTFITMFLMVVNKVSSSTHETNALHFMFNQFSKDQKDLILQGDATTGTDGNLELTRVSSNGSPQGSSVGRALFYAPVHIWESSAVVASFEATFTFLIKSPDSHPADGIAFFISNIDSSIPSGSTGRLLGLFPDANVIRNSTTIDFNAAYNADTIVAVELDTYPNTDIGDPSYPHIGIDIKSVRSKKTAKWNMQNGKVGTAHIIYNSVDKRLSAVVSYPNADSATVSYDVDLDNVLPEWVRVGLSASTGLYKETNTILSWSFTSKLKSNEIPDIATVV
Test [9] is described as follows: compounds binding Alexa647 anti-His antibody – biochemical, small-molecule microarray, 635 nm fluorescence, artefact control for SMM control protein annotation, primary screen (AID 1128).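 Also: score merges feature fluorescence with signal-to-noise for each printed compound spot.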 Particulars: higher = more signal.
The test system of test [10] is Human papillomavirus type 1a E7 protein (residues 1-88). Put plainly: HPV1a E7 small-molecule binders, primary screen, biochemical, small-molecule microarray, residues 1-88, 635 nm (AID 1129). The note with it: small-molecule microarray binding, fluorescence 635 nm; higher = more signal.
The target of test [11] is Focal adhesion kinase 1 (Homo sapiens) (UniProt Q05397). Put plainly: PTK2 protein binding on printed compound slides – biochemical, small-molecule microarray, 635/667 nm fluorescence, BSA, DTT, primary screen (AID 1130).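 Also: composite of spot emission at 667 nm and signal to noise over triplicate slides.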 The note with it: 635 nm fluorescence, higher = more signal.
Chain of Focal adhesion kinase 1 (Homo sapiens) (Q05397 whole entry, looked up): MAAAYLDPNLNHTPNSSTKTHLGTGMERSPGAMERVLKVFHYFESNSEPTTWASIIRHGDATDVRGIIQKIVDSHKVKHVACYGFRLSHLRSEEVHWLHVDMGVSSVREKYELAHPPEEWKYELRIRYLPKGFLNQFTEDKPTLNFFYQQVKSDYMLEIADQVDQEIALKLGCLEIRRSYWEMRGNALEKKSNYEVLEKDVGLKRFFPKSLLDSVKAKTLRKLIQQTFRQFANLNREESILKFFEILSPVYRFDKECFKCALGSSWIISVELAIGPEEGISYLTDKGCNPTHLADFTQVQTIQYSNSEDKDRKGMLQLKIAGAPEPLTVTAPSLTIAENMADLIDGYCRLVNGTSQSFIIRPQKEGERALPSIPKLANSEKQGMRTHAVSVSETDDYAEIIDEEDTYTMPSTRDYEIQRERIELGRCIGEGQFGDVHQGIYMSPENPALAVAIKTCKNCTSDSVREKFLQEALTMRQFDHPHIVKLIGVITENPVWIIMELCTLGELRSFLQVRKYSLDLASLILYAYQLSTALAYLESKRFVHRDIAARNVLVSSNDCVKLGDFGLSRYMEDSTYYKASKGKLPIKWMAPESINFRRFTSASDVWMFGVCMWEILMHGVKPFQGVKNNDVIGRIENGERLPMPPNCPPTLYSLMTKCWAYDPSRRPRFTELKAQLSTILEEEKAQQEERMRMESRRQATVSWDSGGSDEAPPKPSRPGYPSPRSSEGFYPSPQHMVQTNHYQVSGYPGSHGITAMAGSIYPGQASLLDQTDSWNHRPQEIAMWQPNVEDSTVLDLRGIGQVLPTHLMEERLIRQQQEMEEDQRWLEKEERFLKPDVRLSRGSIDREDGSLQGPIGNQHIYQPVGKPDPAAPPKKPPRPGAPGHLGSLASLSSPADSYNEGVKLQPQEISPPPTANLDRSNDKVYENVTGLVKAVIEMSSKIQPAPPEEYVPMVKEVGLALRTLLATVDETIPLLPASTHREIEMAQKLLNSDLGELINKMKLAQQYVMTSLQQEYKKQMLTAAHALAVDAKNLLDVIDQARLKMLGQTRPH
In test [12] the test system is Fibrinogen (Alexa647-labelled). The experiment in a line: Alexa647-fibrinogen binding to printed small molecules – biochemical, small-molecule microarray, 635/667 nm fluorescence, artefact control for SMM control-protein annotation, profiling panel (AID 1131).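 Also: z-score merges 667 nm fluorescence with per-spot signal-to-noise over triplicate slides.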 Particulars: fibrinogen-A647 binding fluorescence, higher = more signal.
Test [13] has as its target Follistatin (Homo sapiens) (UniProt P19883). The experiment in a line: FST protein binding to printed compounds – biochemical, small-molecule microarray, 635/667 nm fluorescence, primary screen (AID 1132). The note with it: 635 nm fluorescence, higher = more signal.
Test [14] addresses Fibroblast growth factor 2 (Homo sapiens) (UniProt P09038). The experiment in a line: basic fibroblast growth factor binding to printed compounds – biochemical, small-molecule microarray, 635/667 nm fluorescence, primary screen (AID 1133). The note with it: FGF2, fluorescence 635/667, higher = more signal.
Test [15] can be described thus: JC-1 mitochondrial potential readout, lung cancer cells – cell-based, A549, JC-1 fluorescence, basal, 24 h, 100 nL, profiling panel (AID 1138).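 Also: A549 lung adenocarcinoma cells under basal conditions with no added stimulus; test concentration not given here.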 Particulars: higher = more signal.
The next test concerns Lefty1. Put plainly: Lefty1 protein binding to printed compounds – biochemical, small-molecule microarray, 635/667 nm fluorescence, primary screen (AID 1139). Particulars: fluorescence 635/667, higher = more signal.
For test [16], the system named is wheat germ agglutinin (Triticum aestivum), Alexa647-labelled. The experiment in a line: Alexa647-WGA lectin binding to printed small molecules – biochemical, small-molecule microarray, 635/667 nm fluorescence, artefact control for SMM control-protein annotation, profiling panel (AID 1140).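 Also: score merges 667 nm feature emission with signal to noise over triplicate slides.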 Particulars: WGA-A647 binding, 635 nm fluorescence, higher = more signal.
The target in test [17] is Luciferin 4-monooxygenase (Photinus pyralis) (UniProt P08659). Put plainly: inhibition of purified Photinus pyralis luciferase – biochemical, luminescence, purified enzyme, 2006 set, primary screen (AID 1141).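 Also: cell-free assay with purified firefly luciferase at 100 ng per well in PBS; test concentration not given here.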 The note with it: purified firefly luciferase, SteadyGlo luminescence, 30 min; higher = more signal, called active from +8 up or from −8 down.
Chain of Luciferin 4-monooxygenase (Photinus pyralis) (P08659 whole entry, looked up): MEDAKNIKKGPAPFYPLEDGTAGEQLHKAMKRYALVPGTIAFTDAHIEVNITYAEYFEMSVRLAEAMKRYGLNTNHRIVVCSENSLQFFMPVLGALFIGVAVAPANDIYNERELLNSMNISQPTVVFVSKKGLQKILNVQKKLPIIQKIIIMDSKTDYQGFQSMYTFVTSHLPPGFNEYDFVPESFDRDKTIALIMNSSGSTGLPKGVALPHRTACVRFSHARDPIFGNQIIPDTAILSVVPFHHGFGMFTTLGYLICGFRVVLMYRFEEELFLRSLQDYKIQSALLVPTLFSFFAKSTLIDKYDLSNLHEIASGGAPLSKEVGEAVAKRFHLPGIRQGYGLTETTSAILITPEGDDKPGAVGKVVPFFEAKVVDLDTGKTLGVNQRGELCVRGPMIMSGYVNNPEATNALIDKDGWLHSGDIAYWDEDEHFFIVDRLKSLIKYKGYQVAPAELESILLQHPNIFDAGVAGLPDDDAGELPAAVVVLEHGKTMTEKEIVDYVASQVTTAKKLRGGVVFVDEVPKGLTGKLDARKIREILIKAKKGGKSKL

Each structure is given as a SMILES string. Activity calls are given as the source filed them.

Chain of Follistatin (Homo sapiens) (P19883 whole entry, looked up): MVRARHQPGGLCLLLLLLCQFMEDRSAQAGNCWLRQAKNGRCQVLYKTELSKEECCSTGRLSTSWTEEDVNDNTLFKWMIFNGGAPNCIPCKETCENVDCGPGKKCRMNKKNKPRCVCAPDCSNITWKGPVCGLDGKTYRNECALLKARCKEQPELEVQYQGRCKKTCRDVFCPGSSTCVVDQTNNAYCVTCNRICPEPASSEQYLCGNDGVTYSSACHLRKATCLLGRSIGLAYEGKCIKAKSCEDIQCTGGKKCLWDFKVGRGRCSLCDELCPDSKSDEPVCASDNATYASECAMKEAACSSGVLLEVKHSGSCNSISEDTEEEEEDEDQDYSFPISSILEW
Chain of Fibroblast growth factor 2 (Homo sapiens) (P09038 whole entry, looked up): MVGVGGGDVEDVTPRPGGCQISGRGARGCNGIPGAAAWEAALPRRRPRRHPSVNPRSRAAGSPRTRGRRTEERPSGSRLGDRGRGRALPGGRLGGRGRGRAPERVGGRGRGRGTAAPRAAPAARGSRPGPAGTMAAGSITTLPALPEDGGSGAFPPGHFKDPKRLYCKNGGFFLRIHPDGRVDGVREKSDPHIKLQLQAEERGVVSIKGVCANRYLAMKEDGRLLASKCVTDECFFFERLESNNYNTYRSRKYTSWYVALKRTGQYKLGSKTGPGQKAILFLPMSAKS
Chain of Albumin (Bos taurus) (P02769 whole entry, looked up): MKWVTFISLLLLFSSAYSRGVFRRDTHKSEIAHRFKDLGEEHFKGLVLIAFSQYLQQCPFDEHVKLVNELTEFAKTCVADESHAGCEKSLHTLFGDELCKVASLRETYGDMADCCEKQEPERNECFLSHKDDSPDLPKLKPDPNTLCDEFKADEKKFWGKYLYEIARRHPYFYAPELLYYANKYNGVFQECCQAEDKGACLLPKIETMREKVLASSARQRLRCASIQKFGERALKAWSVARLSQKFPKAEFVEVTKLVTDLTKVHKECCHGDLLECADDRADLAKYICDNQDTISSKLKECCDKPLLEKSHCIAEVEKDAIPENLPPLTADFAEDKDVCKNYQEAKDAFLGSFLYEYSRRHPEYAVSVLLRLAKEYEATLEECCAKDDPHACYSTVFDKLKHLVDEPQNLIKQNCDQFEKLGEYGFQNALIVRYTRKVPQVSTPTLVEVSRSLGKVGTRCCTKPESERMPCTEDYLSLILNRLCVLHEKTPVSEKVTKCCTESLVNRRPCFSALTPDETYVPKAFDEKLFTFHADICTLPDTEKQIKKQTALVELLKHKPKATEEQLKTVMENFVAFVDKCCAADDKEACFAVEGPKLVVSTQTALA

With `CC(C)N1CC=CC23O[C@@H]4C=CCCOC(=O)C4[C@H]2C(=O)N(CCCCCCO)[C@@H]3C1=O` (stereo not given in full), the composite z-score with Albumin (Bos taurus) is -0.176; in [2], -0.193; in test [3], 0.109; in test [4], 0.439; in [5], -0.425; in test [6] it was 0.753. The composite z-score with Sam68 (KHDRBS1) was -0.952; in test [7] it was -1.71; in [8], -0.428; in test [9], -0.112; in test [10], -0.807; in [11], -0.268. In addition, the composite z-score in test [12] is -1.2; in [13], -0.851; in [14] it was -1.6; with Lefty1 it was -0.187; in test [16], -1.32. For the same molecule, in test [1], the composite Z-score was 0.0157 (inactive). Also, the z-score in test [15] was 0.526; in test [17] it was -0.127 (inactive).

Turning to `O=C(NN=C1C[C@@H](O)[C@@H](O)[C@@H]2[C@@H]3C(=O)N(c4cccc(Oc5ccccc5)c4)C(=O)[C@@H]3CC[C@H]12)OCc1ccccc1`, the composite z-score is 0.724 with Albumin (Bos taurus); -0.0204 in test [2]; -0.204 in [3]; -0.0039 in test [4]; 1.82 in test [5]; 0.122 in test [6]. Also, the composite z-score in the test with Sam68 (KHDRBS1) was -0.406; in test [7], 0.0071; in test [8], 0.186; in [9], 1.22; in test [10], 0.116; in [11] it was -0.294. The composite z-score in [12] came out at 0.906; in test [13] it was 0.165; in test [14], 0.237; in the test with Lefty1, 0.168; in test [16] it was 0.557. In addition, in test [1], the composite Z-score is -0.558 (inactive). Also, the z-score in test [15] is -1.25; in [17], 1.26 (inactive).

`COC(=O)CC1OC1[C@H](C)[C@@H](OC)C(C)C` (stereo not given in full): the composite z-score in the test with Albumin (Bos taurus) is -0.294; in [2], -0.0647; in test [3], -0.124; in [4], 0.232; in test [5], -0.64; in test [6], 0.229. The composite z-score in the test with Sam68 (KHDRBS1) is -0.22; in test [7], 1.03; in test [8], -0.321; in test [9] it was -0.0177; in [10] it was 0.212; in test [11], -0.405. Also, the composite z-score in [12] was determined as 0.745; in [13], 0.623; in [14] it was 0.443; in the test with Lefty1 it was 0.786; in [16] it was 0.733. The composite Z-score in [1] is 0.406 (inactive). Moreover, the z-score in [15] was 3.01; in test [17], -1.73 (inactive).

Regarding `COCCNC(=O)OCC1CCCC2(CC(OC(=O)NCCc3ccc(F)cc3)CC(CCC(=O)N[C@@H](C)C(=O)OC)O2)O1` (stereo not given in full), the composite z-score was 0.456 with Albumin (Bos taurus); 0.0228 in [2]; -0.144 in [3]; 0.245 in test [4]; 0.292 in [5]; -0.0037 in test [6]. The composite z-score with Sam68 (KHDRBS1) was determined as 1.3; in test [7], 0.581; in test [8], 0.769; in test [9], 1; in test [10], 1.12; in test [11] it was 0.104. Besides, the composite z-score in test [12] was 0.895; in [13], 1.26; in test [14] it was 1.18; with Lefty1, 0.969; in test [16] it was 0.618. For the same molecule, in test [1], the composite Z-score was -0.126 (inactive). The z-score in test [15] was 1.28; in test [17], 0.349 (inactive).

`CCOC(=O)CCN1C(=O)[C@H]2[C@H]3[C@H](O)[C@H](O)CC(=O)[C@H]3CC[C@H]2C1=O`: the composite z-score in the test with Albumin (Bos taurus) was 0.132; in [2] it was 0.0282; in test [3], -0.0986; in test [4] it was -0.214; in test [5], 0.197; in [6], -0.386. For the same molecule, the composite z-score in the test on Sam68 (KHDRBS1) is 0.321; in test [7], 0.454; in [8] it was 0.528; in test [9], 0.683; in test [10] it was 0.676; in test [11], -0.186. Further, the composite z-score amounted to 0.29 in [12]; 0.369 in test [13]; 0.364 in test [14]; 0.413 with Lefty1; 0.125 in test [16]. The composite Z-score in test [1] is 0.466 (inactive). Further, the z-score in test [15] is -0.648; in test [17], 0.524 (inactive).
